Screening data from PubChem BioAssay.
pS6 MEF inh: inhibitors of mTORC1 signaling in Tsc2-/- p53-/- MEF cells; 0.78% of 44,000 active; Tsc2-/- p53-/- MEF, phospho-rpS6 immunofluorescence/PI, 24 h; Potency, µM (series often up to 38.3 µM), for inactives: at the highest dose activity change, negative = inhibition, hits mostly inhibitors;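 note: plate controls were DMSO for no effect and rapamycin for full effect; nearly all actives have a fitted effect of over 50% in size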
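Compounds act on Tsc2-/-, p53-/- fibroblasts carrying an empty vector for 24 h before fixation and dual staining for phospho-S6 and DNA (propidium iodide). Values are percentages of cells above a rapamycin-defined pS6/PI threshold.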
SKOV3 invasion: ovarian cancer metastasis inhibition, 3D TME model; SKOV3ip1-GFP adhesion/invasion on 3D omental model, fluorescence; Potency, µM (highest dose often 45.8 µM), inactives show at the top dose activity change, negative = inhibition, most hits filed as inhibitors; 0.1% of 46,000 active; AID 1963576;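 note: plate controls were DMSO wells for no effect and tomatine positive control wells for full effect; nearly all actives have a fitted effect of over 65% in size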
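Primary human omental fibroblast/mesothelial 3D culture pre-formed 48 h. SKOV3ip1-GFP cells added with compounds (0.36-46 umol/L), incubated 2 h RT/16 h 37 C, fixed; GFP cells quantified at 488/509 nm.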
S16 F2sN tox: toxic to S16 Pmp22-F2sN Schwann cells | Potency, µM (series often up to 57.5 µM), without a hit: at the highest dose activity change, negative = cytotoxicity, usual class: cytotoxic | S16 Pmp22-F2sN Schwann cells viability, CellTiter-Glo, 24 h | AID 1508642 | 0.48% of 43,000 active; note: nearly all actives have a fitted effect of over 65% in size
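S16 Pmp22-F2sN Schwann cells (500-1,000/well) in phenol-red-free DMEM with 10% FBS received 23 nL compound by pin tool for 24 h at 37 °C. Viability was then read as CellTiter-Glo luminescence after 15 min at room temperature.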
PMP22 txn prim: modulates PMP22 transcription in S16 Schwann cells. S16 Pmp22-F2sN Schwann cells (luciferase reporters placed in the Pmp22 gene), FLuc/NLuc coincidence luminescence, 24 h. Potency, µM (doses to about 57.5 µM), inactives show at the highest dose activity change, negative = inhibition, actives largely listed as inhibitors. 2% of 43,000 active. AID 1508649; active = clear falling dose curves in both reporters; inconclusive = both reporters move, but less clearly or upward; inactive = either reporter flat; the % is the NLuc reporter signal
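Schwann cells carrying the coincidence reporter were exposed to library compounds for 24 h at 37C, then lysed and read for FLuc and, after quenching, NLuc luminescence on a CCD imager.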
The depositor's hits bear a star. This is a sample that favours compounds with a hit; in the whole collection about 2.6% have one here. Unless noted, calls come from the whole dose curve; as a rule, active = well fitted curve in the direction sought with a large enough effect; inconclusive = small, poorly fitted or top-dose-only effect, or another doubt; inactive = no such curve, though single readings can be large; an effect the other way counts as inactive or inconclusive. Unless noted, % is set by controls: 0 for no effect and ±100 for the full control effect; potency is the fitted concentration of half-maximal effect.

`O=C(Cn1c(=O)c2ccccc2n(CC(=O)Nc2ccc(Cl)cc2)c1=O)NCCc1ccccc1` gave pS6 MEF inh 16µM*, SKOV3 invasion -13%, S16 F2sN tox -21% and PMP22 txn prim -5%.
`C[C@]12CC[C@@H]3c4ccc(O)cc4C[C@@H](CCCCCCCCCS(=O)CCCC(F)(F)C(F)(F)F)[C@H]3[C@H]1CC[C@H]2O` (stereo partly drawn) gave SKOV3 invasion -18%.
`Cc1ccc(-c2nc(Cn3c(SCc4ccc(F)cc4)nc4cccnc43)c(C)o2)cc1` gave pS6 MEF inh -8%, SKOV3 invasion -22%, S16 F2sN tox -18% and PMP22 txn prim 7.4µM*.
CN(C1CCc2c(c3ccccc3n2CC(=O)O)C1)S(=O)(=O)c1ccc(F)cc1 (stereo not drawn) was read as SKOV3 invasion -34%.
`CCOC(=O)c1c(NC(=O)c2ccc(S(=O)(=O)N(CCOC)CCOC)cc2)sc2c1CC(C)(C)NC2(C)C` gave pS6 MEF inh 12µM*, SKOV3 invasion inconclusive, S16 F2sN tox inconclusive and PMP22 txn prim -32%.
For Cc1cc(Nc2ccc(C(C)C)cc2)nc(-n2nc(C)cc2C)n1 the results were pS6 MEF inh -24%, SKOV3 invasion -17%, S16 F2sN tox inconclusive and PMP22 txn prim inconclusive.
For CCOc1ccc(NC(=O)Cc2ccc(NC(=O)N3CCCCc4ccccc43)cc2)cc1 the results were pS6 MEF inh -4%, SKOV3 invasion -1%, S16 F2sN tox 14µM* and PMP22 txn prim -10%.
For Cc1ccc(-n2ncc(C(=O)NCCCN3CCc4ccccc4C3)c2C2CCN(C(=O)OC(C)(C)C)CC2)c(C)c1 the results were pS6 MEF inh 9.3µM*, SKOV3 invasion -3%, S16 F2sN tox inconclusive and PMP22 txn prim inconclusive.
`COc1ccc(OC)c(CNS(=O)(=O)c2ccc(-c3cc(C(F)(F)F)on3)s2)c1` gave pS6 MEF inh -27%, SKOV3 invasion 15%, S16 F2sN tox -29% and PMP22 txn prim inconclusive.
CN(C)S(=O)(=O)c1ccc2c(c1)C(=Cc1cc3c([nH]1)CCCC3)C(=O)N2 was read as SKOV3 invasion 26%.
Cc1ccccc1CS(=O)(=O)c1ncc(Cl)c(C(=O)Nc2nnc(C(C)C)s2)n1 was read as pS6 MEF inh 9.3µM*, SKOV3 invasion inconclusive, S16 F2sN tox inconclusive and PMP22 txn prim 7µM*.
For CC(C)OC(=O)C1=CN(C(=O)c2ccc(F)c(F)c2)CC(C)(C)c2c1[nH]c1ccccc21 the results were SKOV3 invasion -21%.
`CCCOc1ccc(C(=O)Nc2ccc(NC(=O)c3ccccc3)c(C)c2)cc1` gave pS6 MEF inh 13µM*, SKOV3 invasion -7%, S16 F2sN tox -1% and PMP22 txn prim inconclusive.
For Cc1ccc(-n2c(=O)c3ccc(C(=O)NCc4ccco4)cc3n(Cc3ccc(Cl)cc3)c2=O)cc1 the results were pS6 MEF inh 12µM*, SKOV3 invasion 0%, S16 F2sN tox inconclusive and PMP22 txn prim inconclusive.
Screening Cc1cccc(CNC(=O)c2cnc3sc(N4CCOCC4)nn3c2=O)c1 returned pS6 MEF inh 6%, SKOV3 invasion 1%, S16 F2sN tox 1% and PMP22 txn prim -10%.
`CCCOc1ccc(C(=O)Nc2cccc(NC(=O)c3ccc(Cl)cc3Cl)c2)cc1` gave pS6 MEF inh -10%, SKOV3 invasion inconclusive, S16 F2sN tox 14µM* and PMP22 txn prim inconclusive.
For O=C(Nc1ncc(SCCN2CCCC2)s1)[C@]1(c2ccc(S(=O)(=O)C3CC3)cc2)C[C@@H]1C1CCCCC1 the results were SKOV3 invasion -5%.
Cc1nc2cccnc2n1-c1cccc(C(=O)N2CCN(c3ccc(Cl)cc3)CC2)c1 was read as pS6 MEF inh -15%, SKOV3 invasion -10%, S16 F2sN tox inconclusive and PMP22 txn prim 16µM*.
COc1ccc(CNS(=O)(=O)c2ccc(-c3cc(C(F)(F)F)on3)s2)cc1OC was read as pS6 MEF inh -10%, SKOV3 invasion -2%, S16 F2sN tox inconclusive and PMP22 txn prim 20µM*.
For O=C(Nc1cccc(Cl)c1)c1c(NC(=O)C(F)(F)F)sc2c1CCCC2 the results were pS6 MEF inh -9%, SKOV3 invasion inconclusive, S16 F2sN tox inconclusive and PMP22 txn prim 13µM*.
`COc1ccc(OC)c(NC(=O)c2nc(S(=O)(=O)Cc3ccc(F)cc3)ncc2Cl)c1` gave pS6 MEF inh 2.9µM*, SKOV3 invasion 6.3µM*, S16 F2sN tox 4.5µM* and PMP22 txn prim inconclusive.
`CCN(CC)CCCCNc1nc2cc(Cl)c(Cl)cc2nc1-c1ccc(-c2cccs2)s1` gave SKOV3 invasion -13%.
Screening Cc1ccc(-c2c(C)n3c4c(=O)n(C)c(=O)n(C)c4nc3n2CCO)cc1 returned pS6 MEF inh -29%, SKOV3 invasion 4%, S16 F2sN tox inconclusive and PMP22 txn prim 4.8µM*.
O=C(Nc1ccc2oc(-c3cc(Br)ccc3Cl)nc2c1)c1cc2ccccc2o1 was read as pS6 MEF inh 4.1µM*, SKOV3 invasion inconclusive, S16 F2sN tox inconclusive and PMP22 txn prim inconclusive.
CCOc1ccc(NC(=O)c2ccc3c(c2)nnn3C2CCCC2)cc1 was read as pS6 MEF inh 0%, SKOV3 invasion inactive, S16 F2sN tox -30% and PMP22 txn prim inconclusive.
For Oc1ccc(-c2ccc(-c3cc(Nc4cccc(CNC5CC5)c4)n[nH]3)cc2)c(O)c1 the results were SKOV3 invasion 20%.
`O=C(c1ccc(Nc2nc3ccccc3n3nnnc23)cc1)N1CCN(c2ccc(F)cc2)CC1` gave pS6 MEF inh 3%, SKOV3 invasion -6%, S16 F2sN tox inconclusive and PMP22 txn prim 4µM*.
Screening CO[C@H]1C(=O)[C@]2(C)[C@@H](OC)C[C@H]3OC[C@@]3(OC(C)=O)[C@H]2[C@H](OC(=O)c2ccccc2)[C@]2(O)C[C@H](OC(=O)[C@H](O)[C@@H](NC(=O)OC(C)(C)C)c3ccccc3)C(C)=C1C2(C)C returned SKOV3 invasion 8%.
For COc1ccc(NC(=O)CCS(=O)(=O)c2nc(-c3cccs3)cc(C(F)(F)F)n2)cc1OC the results were pS6 MEF inh 13µM*, SKOV3 invasion inconclusive, S16 F2sN tox inconclusive and PMP22 txn prim inconclusive.
For Cc1ccc(NC(=O)C2CCN(c3nnc(C)c4c(C)n(-c5ccccc5)nc34)CC2)cc1Cl the results were pS6 MEF inh -8%, SKOV3 invasion -3%, S16 F2sN tox 11% and PMP22 txn prim -3%.
For Cc1cc(C)cc(NC(=O)c2cnn(-c3ccc(C)c(C)c3)c2C2CCNCC2)c1 the results were pS6 MEF inh 7.4µM*, SKOV3 invasion inactive, S16 F2sN tox inconclusive and PMP22 txn prim inconclusive.
`CCOC(=O)c1cc2c(=O)n3ccccc3nc2n(CC2CCCO2)c1=NC(=O)c1cc(C)cc(C)c1` (stereo not drawn) gave pS6 MEF inh -6%, SKOV3 invasion 1%, S16 F2sN tox inconclusive and PMP22 txn prim 1.5µM*.
